For 13 molecules, growth results are on record in PubChem BioAssay (NCI).

Some test systems named below: NCI-H23 lung; NCI-H226 lung; NCI-H322M lung; HOP-62 NSCLC; NCI-H460 lung; HOP-92 NSCLC; NCI-H522 lung; A549/ATCC NSCLC; 786-0 renal; COLO 205 colon.
Holding throughout (assay): NCI-60 one-dose screen, 48 h (100 = growth as untreated, 0 = no growth, -100 = all killed)
Settings in all cases: 10 µM unless noted

Structures are written as SMILES. The panel holds about 83,000 compounds, 20% with a hit somewhere; the sample as a whole holds those more often.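 Activity criterion: percent growth below 10, measured after cells in 96-well plates were exposed to a single compound concentration for 48 hours.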 Unmarked numbers belong to inactive results. Activity calls are given as the source filed them.

For `CCN1C(=O)/C(=N\N=C(/C)c2ccc3c(c2)Nc2ccccc2S3)c2cc(Cl)ccc21`, the growth in the test with NCI-H23 lung is 50.4%; in the test with NCI-H226 lung, 66.7%; with NCI-H322M lung, 91.3%; with HOP-62 NSCLC, 92.9%; in the test on NCI-H460 lung, 63.4%; with HOP-92 NSCLC, 29.8%. Besides, the growth in the test on NCI-H522 lung is 54%; in the test with A549/ATCC NSCLC, 49.8%; in the test on 786-0 renal it was 75%; in the test on COLO 205 colon it was 89.8%.
In the case of `O=C1NC(=O)c2c1c1c3cc(Br)ccc3[nH]c1c1oc3ccc(F)cc3c21`, the growth in the test with NCI-H23 lung was -23.6% (active); with NCI-H226 lung, -0.591% (active); with NCI-H322M lung, -11.8% (active); with HOP-62 NSCLC it was -42% (active); in the test on NCI-H460 lung, -82.6% (active); in the test on HOP-92 NSCLC, -53.2% (active). The growth with NCI-H522 lung is -61.6% (active); with A549/ATCC NSCLC, 53.5%; with 786-0 renal, -40.8% (active); with COLO 205 colon, 30.1%.
As to `COc1ccc(C2=NN(c3ccccc3)C(c3ccc(OCc4ccccc4)c(OC)c3)C2)cc1OC` (stereo not given), the growth in the test with NCI-H23 lung is 107%; with NCI-H226 lung it was 124%; in the test with NCI-H322M lung, 103%; in the test on HOP-62 NSCLC, 109%; in the test on NCI-H460 lung, 104%; in the test on HOP-92 NSCLC, 105%. Further, the growth was 85.4% in the test on NCI-H522 lung, 101% with A549/ATCC NSCLC, 97.1% with 786-0 renal and 94.1% with COLO 205 colon.
As for `O=c1[nH]c2ccccc2cc1CSc1nccc(-c2ccc3ccccc3c2)n1`, the growth in the test on NCI-H23 lung was 77.8%; with NCI-H226 lung it was 70.4%; in the test with NCI-H322M lung, 96%; with HOP-62 NSCLC, 71.5%; with NCI-H460 lung it was 77%; with HOP-92 NSCLC, 68.5%. For the same molecule, the growth with NCI-H522 lung was 49.6%; in the test on A549/ATCC NSCLC, 56.8%; in the test with 786-0 renal, 78.3%; with COLO 205 colon, 83.3%.
As for `CC(=O)Oc1ccccc1C(=O)[Se]C(=NC1CCCCC1)NC1CCCCC1`, the growth in the test on NCI-H23 lung was -79.9% (active); in the test with NCI-H226 lung, -88.1% (active); in the test on NCI-H322M lung, -82.7% (active); with HOP-62 NSCLC it was -87% (active); in the test with NCI-H460 lung, -41.6% (active); in the test with HOP-92 NSCLC it was -13.6% (active). Further, the growth was -89.1% (active) with NCI-H522 lung, 0.226% (active) in the test on A549/ATCC NSCLC, -93.4% (active) in the test on 786-0 renal and -70.6% (active) in the test on COLO 205 colon.
In the case of `CC(C)c1ccc2c(N)c(C(=O)Nc3ccc(C(F)(F)F)cn3)sc2n1`, the growth is 43.5% with NCI-H23 lung; 22.9% in the test on NCI-H226 lung; 86.3% in the test on NCI-H322M lung; 57.7% in the test on HOP-62 NSCLC; 61.6% in the test with NCI-H460 lung; 65.1% with HOP-92 NSCLC. The growth in the test on NCI-H522 lung was 63.2%; in the test on A549/ATCC NSCLC, 66.9%; with 786-0 renal, 64.3%; with COLO 205 colon, 93.1%.
Regarding `COc1ccc(-c2nc3ccc(C(=O)NN4C(=O)c5ccc([N+](=O)[O-])cc5C4=O)cc3[nH]2)cc1`, the growth with NCI-H23 lung is 98%; in the test with NCI-H226 lung, 79.9%; in the test on NCI-H322M lung, 96.1%; with HOP-62 NSCLC, 91.8%; with NCI-H460 lung, 100%; in the test with HOP-92 NSCLC, 81%. In addition, the growth in the test with NCI-H522 lung was 88.6%; with A549/ATCC NSCLC, 93%; in the test with 786-0 renal, 87.7%; in the test with COLO 205 colon it was 105%.
On to `CC(C)CSc1nc(NCCc2c[nH]c3ccccc23)c(C#N)c(-c2ccccc2)n1`, for which the growth with NCI-H23 lung was 76.6%; with NCI-H226 lung, 51.3%; with NCI-H322M lung it was 80.7%; in the test on HOP-62 NSCLC, 68.8%; with NCI-H460 lung it was 12.5%; in the test on HOP-92 NSCLC, 61.7%. Further, the growth in the test with NCI-H522 lung was 67.6%; in the test on A549/ATCC NSCLC, 66.9%; in the test on 786-0 renal, 47.1%; in the test with COLO 205 colon it was 50.2%.
Take `Cn1cc(-c2nc(N)nnc2-c2c[nH]c3ccc(F)cc23)c2cccnc21`: the growth is 35.2% in the test on NCI-H23 lung; 38% with NCI-H226 lung; 56.2% in the test on NCI-H322M lung; 20% in the test on HOP-62 NSCLC; 11.6% with NCI-H460 lung; 46.5% in the test with HOP-92 NSCLC. For the same molecule, the growth in the test on NCI-H522 lung was 36.6%; with A549/ATCC NSCLC, 43.8%; in the test on 786-0 renal it was 52.5%; with COLO 205 colon, 53.5%.
Consider `COc1ccc(C(=O)/C=C/c2cccc(Cl)c2Cl)cc1S(N)(=O)=O`, for which the growth is -15.6% (active) in the test on NCI-H23 lung; 18.7% in the test on NCI-H226 lung; 11.5% with NCI-H322M lung; -69.2% (active) in the test with HOP-62 NSCLC; -0.608% (active) with NCI-H460 lung; 21.9% with HOP-92 NSCLC. Further, the growth in the test on NCI-H522 lung was -56.3% (active); with A549/ATCC NSCLC, -2.67% (active); in the test with 786-0 renal, -71.2% (active); in the test with COLO 205 colon it was -79.3% (active).
On to `C=C1CC[C@@H]2[C@]3(C)COC(c4ccco4)O[C@@H]3CC[C@@]2(C)[C@@H]1C/C=C1/C(=O)OCC1OC(C)=O` (stereo not given in full), for which the growth with NCI-H23 lung is 61.6%; with NCI-H226 lung, 0.912% (active); with NCI-H322M lung it was 79.5%; with HOP-62 NSCLC, 66.5%; with NCI-H460 lung, 37.6%; with HOP-92 NSCLC, 37.9%. Moreover, the growth in the test on NCI-H522 lung was -29.9% (active); in the test with A549/ATCC NSCLC, 38.7%; in the test on 786-0 renal, 3.41% (active); in the test on COLO 205 colon it was 48.6%.
Turning to `NS(=O)(=O)c1ccc(N=Nc2c(O)n(CC(=O)Nc3ccccc3)c3ccccc23)cc1`, the growth in the test with NCI-H23 lung is -19.1% (active); in the test on NCI-H226 lung, 25.3%; in the test with NCI-H322M lung it was 52%; in the test with HOP-62 NSCLC it was 10.8%; with NCI-H460 lung it was 4.09% (active); in the test on HOP-92 NSCLC, 77.3%. Also, the growth is 31.6% with NCI-H522 lung, 0.913% (active) with A549/ATCC NSCLC, 1.52% (active) with 786-0 renal and 27.6% with COLO 205 colon.
Consider `O=C(COc1ccc(NC(=O)Nc2ccc(Cl)cc2)cc1)N/N=C/c1ccccc1`, for which the growth in the test with NCI-H23 lung was -94.5% (active); in the test with NCI-H226 lung, -89.2% (active); in the test on NCI-H322M lung, -40.4% (active); with HOP-62 NSCLC, -84.6% (active); in the test on NCI-H460 lung, -79.3% (active); with HOP-92 NSCLC, -77.9% (active). Besides, the growth with NCI-H522 lung is -83.5% (active); with A549/ATCC NSCLC it was -78.3% (active); with 786-0 renal, -82% (active); in the test on COLO 205 colon, -66.5% (active).
